# Assay outcomes (PubChem)
# Hits are enriched below; roughly 3.2% of the tested compounds scored in any of these assays.
# CaV13 ICDI inh: Disruptors of the CACNA1D IQ motif to Ca2+-dependent inactivation inhibitor domain association, primary screening, Förster resonance energy transfer in intact living … | HEK cells, CFP/YFP FRET ICDI-IQ, plate reader, 10 min; percent FRET-ratio fall versus neutral wells | inhibition, % at 12.3 µM | 0.098% of 340,000 active;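 active = mean replicate inhibition of at least 30% and at least 1% of replicates passing that level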
# rRNA inh HTS: reduced GFP signal of wild-type E. coli, primary screen, bacterial rRNA inhibitor project, GFP/RFP fluorescence, OD600, single point; 1.6% of 350,000 active; GFP signal change (wild-type ribosome), % (no concentration beside the values); AID 720706, 2013; E. coli WT GFP vs humanized-ribosome RFP mutants, 24 h; stronger effect = lower value; DMSO median 0, no signal -100;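 active = significant combined selectivity score with lowered wild-type GFP, culture density cut under 30%, mutant RFP and density less affected; inactive = any of these conditions unmet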
# ERAP1 inh: human ERAP1 aminopeptidase inhibitors, primary screen, biochemical, single point, plate reader; Endoplasmic reticulum aminopeptidase 1 (Homo sapiens), Q9NZ08; recombinant ERAP1, Leu-AMC fluorescence, 60 min; inhibition, % at 10.7 µM; 0.15% of 340,000 active; AID 652197, 2013;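 active = mean replicate inhibition of at least 30%, or all replicates individually reaching that 30% level; inactive = mean below 30% and not every replicate reaching it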
# Target sequence (Q9NZ08 whole entry, looked up): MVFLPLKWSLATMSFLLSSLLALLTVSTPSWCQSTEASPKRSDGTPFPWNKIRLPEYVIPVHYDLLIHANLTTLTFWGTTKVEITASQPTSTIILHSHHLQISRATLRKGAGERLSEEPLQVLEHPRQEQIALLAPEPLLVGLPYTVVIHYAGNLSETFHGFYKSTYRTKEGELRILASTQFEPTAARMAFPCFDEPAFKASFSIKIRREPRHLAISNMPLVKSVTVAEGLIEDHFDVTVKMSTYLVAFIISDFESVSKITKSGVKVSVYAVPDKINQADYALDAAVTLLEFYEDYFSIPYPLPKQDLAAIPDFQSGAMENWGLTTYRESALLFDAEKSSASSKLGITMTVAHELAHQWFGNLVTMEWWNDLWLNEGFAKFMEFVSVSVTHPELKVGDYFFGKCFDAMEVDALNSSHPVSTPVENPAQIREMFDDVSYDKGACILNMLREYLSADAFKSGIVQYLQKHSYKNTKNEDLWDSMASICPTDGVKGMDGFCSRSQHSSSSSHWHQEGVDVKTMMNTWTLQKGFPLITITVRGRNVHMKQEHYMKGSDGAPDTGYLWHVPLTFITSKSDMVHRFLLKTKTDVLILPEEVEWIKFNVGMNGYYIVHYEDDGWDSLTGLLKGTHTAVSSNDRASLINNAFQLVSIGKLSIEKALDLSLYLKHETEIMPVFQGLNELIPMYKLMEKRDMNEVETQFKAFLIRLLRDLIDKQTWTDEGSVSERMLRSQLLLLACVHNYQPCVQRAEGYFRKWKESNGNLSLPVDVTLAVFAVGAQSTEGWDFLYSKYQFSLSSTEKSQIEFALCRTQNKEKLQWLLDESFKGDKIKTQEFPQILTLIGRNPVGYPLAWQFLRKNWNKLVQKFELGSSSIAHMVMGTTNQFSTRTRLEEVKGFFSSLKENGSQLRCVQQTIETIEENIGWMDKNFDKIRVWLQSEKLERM
# DENV2 CPE: inhibitors of DENV2 cytopathic effect, primary screen, cell-based, plate reader, single concentration; DENV2-infected cells, cytopathic effect rescue; CPE inhibition, % at 9.99 µM; 1.7% of 350,000 active; AID 651640, 2012; in the data active = CPE inhibition above about 20%, passing the limit was not always enough; tested in BHK-21 cells
# GSIS activator: GLuc luminescence reporter in INS-1E cells, primary screen for activators of glucose-dependent secretion of insulin; AID 743287, 2014; INS-1E GLuc reporter insulin secretion, 2-3 h; 0.61% of 370,000 active; activation, % at 16.6 µM;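 active = lowest replicate activation of at least 40%, so every replicate reaches that level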
# PGC1a acetyl inh: inhibitors of PGC1a acetylation signal, primary screen, cell-based, U2OS, AlphaScreen, inhibitor mode; AID 651687, 2012; AlphaScreen anti-acetyl-lysine; with virally co-expressed GCN5 acetyltransferase; inhibition, % at 15.6 µM; 0.17% of 350,000 active;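 active = every replicate shows inhibition of at least 40%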
# A number is an active result; . = inactive; / = no result shown.
SMILES,CaV13 ICDI inh,rRNA inh HTS,ERAP1 inh,DENV2 CPE,GSIS activator,PGC1a acetyl inh
COc1ccc(O)c(/C=N/NC(=S)Nc2cccc(S(=O)(=O)N(C)C)c2)c1,.,/,/,/,.,.
CC(C)[C@H](NC(=O)OC(C)(C)C)C(=O)NCC1CCC(C(=O)N[C@@H](Cc2ccccc2)C(=O)O)CC1 (stereo partly drawn),.,.,.,40.0,.,.
CSc1ccc(/C=N/n2c(C)nc3ccccc3c2=O)cc1,.,.,.,.,.,/
COc1c(OC(C)=O)ccc(/C=C/c2ccc3ccccc3n2)c1[N+](=O)[O-],.,-43,.,.,.,.
COCCNC(=O)CCC1CCN(C/C=C/c2ccccc2OC)CC1,.,.,.,29.0,/,.
C/C(=N\N=C(/N)SC1CC(=O)N(c2ccc(Cl)cc2)C1=O)c1cccs1 (stereo not drawn),.,/,/,/,/,.
CN(C)C(=O)C[C@H]1CC[C@H]2[C@@H](COC[C@H](O)CN2CC2CCCC2)O1,/,.,.,48.0,.,.
CN1c2ccc(-c3ccccc3F)cc2[C@@H]2[C@@H](CCN2S(=O)(=O)c2ccccc2)[C@@H]1CO,/,.,.,.,.,.
Cc1ccc(NC(=S)N/N=C/c2c(C)nn(-c3ccccc3)c2N2CCCC2)cc1,.,.,.,.,64.0,/
C[C@H]1CN([C@@H](C)CO)C(=O)c2cccc(NC(=O)C3CC3)c2O[C@@H]1CN(C)CC1CC1,/,.,.,.,.,.
CCOc1ccc(NC(=S)NCc2ccco2)cc1,.,-18.7,.,.,.,.
Cc1cc2c(cc1C)CSC(c1ccccc1O)SC2,.,/,/,/,/,.
CC[C@]1(C(=O)OC)[C@H]2C(=O)N(Cc3ccccc3)C(=O)[C@H]2[C@H]2CN=C(SCc3ccc(C(=O)OC)cc3)N21,.,-26,.,.,.,.
CNC[C@@H]1OCCCC[C@H](C)Oc2ccc(NC(=O)Nc3ccc(F)cc3)cc2C(=O)N([C@H](C)CO)C[C@H]1C,/,.,/,/,.,.
Cc1noc(C)c1S(=O)(=O)Nc1ccc2c(c1)C(=O)N([C@@H](C)CO)C[C@@H](C)[C@H](CN(C)S(=O)(=O)c1ccc(Cl)cc1)OCCCC[C@@H](C)O2,/,.,.,.,.,/
CC(C)NC(=O)N1CC[C@H]2[C@@H]1c1cc(C#Cc3cccnc3)ccc1N(C)[C@H]2CO,/,.,/,.,.,.
CC(C)C[C@H]1CN([C@@H](Cc2ccc(O)cc2)CN2CCC[C@H]2CN2C(=O)C(=O)NC[C@@H]2Cc2ccccc2)C(=O)C(=O)N1CCc1ccccc1,.,.,.,.,/,/
Cc1cc(Cl)ccc1NNC(=O)CCc1ccccc1,.,-29,.,.,.,.
Cc1nc([N+](=O)[O-])c(Br)n1CC(=O)c1cccc([N+](=O)[O-])c1,.,-39.1,.,.,.,.
CCOC(=O)Cn1c(=O)oc2cc(S(=O)(=O)NC3CCCc4ccccc43)ccc21 (stereo not drawn),.,.,.,27.4,.,.
CCCN(C)C[C@@H]1Oc2ncc(-c3cccc(C#N)c3)cc2C(=O)N([C@H](C)CO)C[C@@H]1C,/,.,.,.,.,.
CN(CC(=O)Nc1cccc(Cl)c1)S(=O)(=O)c1ccc2[nH]c(=O)oc2c1,.,-25,.,.,.,.
CN(C)CC(=O)Nc1ccc2c(c1)[C@H]1C[C@H](CC(=O)NCc3cc(F)ccc3F)O[C@H](CO)[C@H]1O2,/,.,.,.,.,.
CN1C(=O)c2cc(NC(=O)c3cccc(F)c3)ccc2OC[C@H]2O[C@@H](CC(=O)NCC3CC3)CC[C@@H]21,/,.,.,.,.,/
C[C@H](CO)N1C[C@H](C)[C@@H](CN(C)C(=O)C2CCCCC2)OCCCC[C@H](C)Oc2ccc(NC(=O)NC3CCCCC3)cc2C1=O,/,.,.,.,.,/
C[C@@H]1CCCCO[C@@H](CN(C)S(=O)(=O)c2cn(C)cn2)[C@H](C)CN([C@@H](C)CO)C(=O)c2cc(N(C)C)ccc2O1,/,.,.,53,.,.
COCC(=O)N1CCCCN2[C@H](C1)[C@@H](c1ccc(C#Cc3ccccc3)cc1)[C@@H]2CO,/,.,.,28,.,.
